Compound activity deposited in PubChem BioAssay by National Center for Advancing Translational Sciences (NCATS).
Hits are enriched below; roughly 1.3% of the tested compounds scored in any of these assays.
AmpC no deterg = qHTS Inhibitors of AmpC Beta-Lactamase (assay without detergent); P00811; AmpC nitrocefin hydrolysis, absorbance 480 nm, 0.0001% Triton; Potency, µM (top dose mostly 57.1 µM), inactives show at the top dose activity change, negative = inhibition, most hits filed as inhibitors; hit rate 0.52% among 330,000;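 also: plate controls were no compound for no effect and no enzyme for full effect; nearly all actives have a fitted effect of over 20% in size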
Target sequence (P00811 whole entry, looked up): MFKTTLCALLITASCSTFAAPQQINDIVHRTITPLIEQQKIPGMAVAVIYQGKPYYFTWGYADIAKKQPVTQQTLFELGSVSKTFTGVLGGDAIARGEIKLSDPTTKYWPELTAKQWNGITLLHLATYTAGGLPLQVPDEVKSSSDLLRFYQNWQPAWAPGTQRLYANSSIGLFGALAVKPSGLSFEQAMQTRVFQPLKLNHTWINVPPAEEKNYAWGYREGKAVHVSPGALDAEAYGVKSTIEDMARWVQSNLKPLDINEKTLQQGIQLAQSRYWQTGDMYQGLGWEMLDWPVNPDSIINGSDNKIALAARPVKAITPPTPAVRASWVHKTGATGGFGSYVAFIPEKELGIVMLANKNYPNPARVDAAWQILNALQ
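AmpC (5.3 nM in the dispensed reagent) in 20 mM phosphate pH 7.0 with 0.01% (detergent screen) or 0.0001% Triton X-100 was preincubated with compounds for 15 min at room temperature. Nitrocefin was then added from an 800 uM solution, and hydrolysis was followed at 480 nm.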
Vaccinia mCherry = qHTS for Stage-Specific Inhibitors of Vaccinia Orthopoxvirus: mCherry Reporter Primary qHTS | Vaccinia virus mCherry reporter infection, fluorescence | Potency, µM (titrated, usually from 36.5 µM), inactives show at the highest dose activity change, negative = inhibition, most hits filed as inhibitors | hit rate 0.63% among 310,000; calls by dose curve; tested in A549 cells; also: % is scaled to controls: 0 for no effect and ±100 for the full control effect; nearly all actives have a fitted effect of over 35% in size
SARS PLP yeast = qHTS of Yeast-based Assay for SARS-CoV PLP. S. cerevisiae expressing SARS-CoV PLpro, growth rescue. Potency, µM (top dose mostly 32.9 µM), without a hit: at the top dose activity, positive = growth rescue, most hits filed as activators. hit rate 0.19% among 330,000; calls by dose curve; also: 0% is about no effect; nearly all actives have a fitted effect of over 55% in size
VACV Venus inh = qHTS for Stage-Specific Inhibitors of Vaccinia Orthopoxvirus: Venus Reporter Primary qHTS; Vaccinia virus Venus reporter expression, fluorescence; Potency, µM (titrated, usually from 36.5 µM), inactives show top-dose activity change, negative = inhibition, most hits filed as inhibitors; hit rate 0.46% among 330,000; calls by dose curve; tested in A549 cells; also: % is scaled to controls: 0 for no effect and ±100 for the full control effect; nearly all actives have a fitted effect of over 30% in size
AmpC detergent = qHTS Inhibitors of AmpC Beta-Lactamase (assay with detergent) | P00811 | AmpC hydrolysis of nitrocefin, absorbance 480 nm, 0.01% Triton | Potency, µM (highest dose often 114 µM), inactives show at the highest dose activity change, negative = inhibition, hits mostly inhibitors | hit rate 0.041% among 370,000 | AID 485294, 2010;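 also: 0% = no-compound wells and -100% = no-enzyme wells; nearly all actives have a fitted effect of over 25% in size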
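AmpC (5.3 nM in the dispensed reagent) in 20 mM phosphate pH 7.0 with 0.01% (detergent screen) or 0.0001% Triton X-100 was preincubated with compounds for 15 min at room temperature. Nitrocefin was then added from an 800 uM solution, and hydrolysis was followed at 480 nm.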
Starred values were filed as active, the others as inactive; i = inactive; u = inconclusive; x = not tested or not shown; [ ] = remark or other dose. Unless noted, calls follow the shape of the dose curve; as a rule, active = well fitted curve in the direction sought with a large enough effect; inconclusive = small, poorly fitted or top-dose-only effect, or another doubt; inactive = no such curve, though single readings can be large; an effect the other way counts as inactive or inconclusive. Potency is read from the fitted curve at half-maximal effect.

SMILES | AmpC no deterg | Vaccinia mCherry | SARS PLP yeast | VACV Venus inh | AmpC detergent
CN(C)C(=O)CSc1nnc(-c2cc(-c3cccs3)nc3ccccc23)o1 | 1.3% | x | -1.7% | 5.01µM* | -7.7%
COc1cccc(CNC(=O)c2c(OC)cc(=O)n3c2CCN(C(=O)C2=C(C)OCCO2)CC3)c1 | x | -12.4% | x | -8.1% | x
COc1cc(NC(=O)c2noc3c2CCc2ccccc2-3)cc(OC)c1OC | x | -23.7% | x | -14.2% | 18.8%
Cc1ccc(NC(=O)COC(=O)c2ccccc2Nc2ccccc2)cc1 | 25.1µM* | -3.2% | 12.0% | -23.5% | -2.2%
ClC1=C(Cl)[C@]2(Cl)[C@@H]3[C@H]4C[C@H]([C@@H]5O[C@H]45)[C@@H]3[C@@]1(Cl)C2(Cl)Cl | x | i | x | 0.0% | x
CCN1CCCC1CNCc1cc2c(OC)c(OC)c(OC)cc2nc1N(C)C (configuration not stated) | x | -8.0% | x | 11.0% | x
O=C1C(Cl)=C(Cl)C(=O)C(Cl)=C1Cl | x | i | x | -7.0% | x
COc1cc(CNc2nc(C)c(-c3ccn(CC4CCCN(C)C4)n3)s2)ccc1F (configuration not stated) | x | -13.1% | x | -5.9% | x
COc1cccc(/C=N/NC(=O)N/N=C/c2cccc(OC)c2O)c1O | -46.5% | -12.7% | 6.8% | -18.7% | -12.8%
COc1cc(=O)n2c(c1C(=O)N(C)Cc1nonc1C)CCN(C(=O)c1cc(C)cc(C)c1)CC2 | x | -8.0% | x | -16.0% | x
CCCCN=C1NN=C(c2cc3ccccc3o2)CS1 | 14.1µM* | -11.9% | 8.6% | -5.3% | -7.7%
Cc1cc(Cl)ccc1OCC(=O)N1CCOc2ccc(CN3C[C@@H](C)O[C@@H](C)C3)cc2C1 | x | -12.6% | x | -1.4% | x
COc1cc(/C=N/NC(=O)c2ccc(-c3ccccc3)cc2)cc(OC)c1OC | 95.2% | 5.62µM* | 5.9% | u | u
O=C(CNC(=O)c1ccc2c(c1)OCO2)N/N=C/c1cc(Br)ccc1O | -34.0% | 1.58µM* | 0.4% | u | -11.0%
C#CCOCCOCCOCCNc1nc(N2CCN(C(=O)CCCCCCCCCCNC(=O)[C@H]([C@@H](C)CC)n3cc(CCCCN=C(N)N)nn3)CC2)nc(N2CCN(C(=O)CCCCCCCCCCNC(=O)[C@H](CO)n3cc(CCCCCN)nn3)CC2)n1 | 177.5% | u | -2.9% | 7.08µM* | -5.9%
Cc1ccc(NC(=S)Nc2ccccn2)c(C)c1 | -36.6% | i | -2.2% | -16.4% | -0.6%
CC(C)(C)OC(=O)N1CCC(NC(=O)c2[nH]cnc2C(=O)Nc2ccc(Cl)cc2)CC1 | -16.3% | -28.2% | -0.5% | 14.1µM* | 7.3%
CCOC(=O)N1CCC(N2Cc3cccc(C(=O)N4CCN(c5cccc(C)c5C)CC4)c3C2=O)CC1 | 229.6% | -4.8% | -2.9% | -22.3% | 1.0%
COC[C@@H]1CCCN1c1ccc2c(c1)O[C@@H](COCc1ccccc1)CN([C@H](C)c1ccccc1)S2(=O)=O | x | 1.5% | x | 3.3% | x
COc1ccc(C(=O)NCCN2Cc3cc(C)ccc3OC(C)C2)c(OC)n1 (configuration not stated) | x | -0.9% | x | 2.4% | x
Cc1cc2[nH]c(=O)c(=O)[nH]c2cc1S(=O)(=O)N1CCN(c2cccc(Cl)c2)CC1 | -52.9% | -16.1% | -1.6% | -4.7% | -13.9%
C#CCN(C[C@@H]1[C@@H](OC(=O)NCCCCCC)[C@@H](OC(=O)NCCCCCC)Cn2c(=O)ccc(=O)n21)S(=O)(=O)c1ccc(C)cc1 | x | u | x | 5.62µM* | x
CCCCCOc1ccc(N2C(=O)CC(N(O)c3ccccc3)C2=O)cc1 (configuration not stated) | 20µM* | x | -9.2% | x | u
OC(CNc1ccccc1)COc1ccc(OCC(O)CNc2ccccc2)cc1 (configuration not stated) | -1.2% | x | -16.6% | 11.2µM* | 3.0%
COc1cccc(-c2nc3cc4c(cc3cc2CN(C(=O)c2csc(C)n2)C2CC2)CCC4)c1OC | x | u | x | -24.3% | x
SMILES | AmpC no deterg | Vaccinia mCherry | SARS PLP yeast | VACV Venus inh | AmpC detergent
O=C(NCc1ccc2c(c1)OCO2)c1ccc2c(c1)OCO2 | -18.1% | x | -0.1% | x | 4.9%
COc1cc(C2c3sc(=O)[nH]c3SC3C(=O)N(c4ccc(Br)cc4)C(=O)C32)ccc1O (configuration not stated) | 10µM* | i | 1.9% | 2.9% | 1.2%
CC(=O)NC(CCS(C)(=O)=O)C(=O)Nc1cccc2ccccc12 (configuration not stated) | 4.47µM* | u | -4.6% | 0.0% | u
O=C(Nc1cc(S(=O)(=O)N2CCOCC2)ccc1N1CCCCC1)c1cc(-c2ccccn2)nc2ccccc12 | -20.3% | 2.6% | -0.7% | -3.4% | 0.2%
CC(=O)c1cc(-c2ccccc2)n(CC(=O)Nc2ccc(C)c(C)c2)c1C | 11.2µM* | -19.4% | 4.0% | u | 1.6%
COc1cccc(-c2cc3c(c(OC)c2)OCCN(Cc2ccccc2O)C3)n1 | x | i | x | -8.9% | x
COC(=O)c1ccccc1NC1c2ccccc2C(=O)N1c1cccnc1 (configuration not stated) | 7.08µM* | 3.2% | -0.3% | 1.1% | u
CCn1ncc(Br)c1C(=O)Nc1ccc(F)cc1F | 0.316µM* | i | -4.6% | -0.2% | -1.3%
O=C(Nc1ccc(F)cc1F)NC1CCN(S(=O)(=O)c2ccc(F)cc2)CC1 | -33.3% | i | -1.0% | -30.0% | -7.6%
C=CCN1C(=O)CS/C1=C(\C#N)S(=O)(=O)c1ccc(C)cc1 | 14.1µM* | x | 12.9% | 157.1% | -12.1%
COc1cc2c(NC3CCN(C)CC3)nc(N3CCCCC3)nc2cc1OCCOCCN(C)C | x | 10µM* | x | 12.6µM* | x
CN1C2CCC1/C(=C/c1ccccn1)C(=O)/C2=C\c1ccccn1 | -12.3% | 2.51µM* | -81.4% | 6.31µM* | u
O=C(c1ccc(Cl)cc1)N(Cc1ccco1)Cc1ccco1 | x | 5.3% | x | -0.5% | -2.9%
COc1ccc2nc(C)cc(N/N=C/c3ccc(F)cc3)c2c1 | -32.2% | u | -3.5% | 10µM* | -9.0%
Cc1cc(C)c2sc(N(CCCN(C)C)C(=O)c3ccc(S(=O)(=O)N(C)C4CCCCC4)cc3)nc2c1 | 306.7% | 14.1µM* | 8.3% | 12.6µM* | -11.6%
C=CCN(CC=C)C(=S)NC(=O)/C=C/c1ccc(C)cc1 | -8.8% | -13.6% | u | 0.9% | 6.0%
CC(=O)OCC#CCSc1nc2ccccc2n1C | -25.4% | -27.6% | 22.4µM* | -10.0% | 4.9%
O=C(COC(=O)C1CCCCC1)Nc1cccc(F)c1 | -22.0% | -15.9% | -14.1% | -1.3% | x
CCc1ccc(-c2nc(CN3CCC(C(=O)NCCN(CC)c4ccccc4)CC3)c(C)o2)cc1 | 169.6% | -20.2% | -12.3% | -16.3% | 2.8%
Cc1ccc(-n2ncc(C(=O)NCCN3CCC(Cc4ccccc4)CC3)c2C2CCN(C(=O)OC(C)(C)C)CC2)cc1 | x | u | x | 11.2µM* | -1.1%
CN(Cc1ccc(Cl)c(Cl)c1)C(C(=O)NCc1ccccc1)c1ccco1 (configuration not stated) | x | u | x | -5.0% | x
COc1ccc(C(=O)CC(c2ccc(OC)c(OC)c2)c2c(O)c3ccccc3oc2=O)cc1OC (configuration not stated) | x | i | x | -16.7% | x
